This is an account of results in PubChem BioAssay (Tox21).

A short description of assay [1]: qHTS assay to identify small molecule antagonists of the retinoid acid receptor (RAR) signaling pathway - cell viability counter screen (AID 1159551). Further: nearly all actives have a fitted effect of over 35% in size. Further: potency means the concentration at half of the fitted maximal effect. In short, it runs like this: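 C3RL4 RARE-luciferase line; cpds + retinol 1 uM final, 6 h, 37 C/5% CO2; CellTiter-Glo ATP luminescence, 30 min RT.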
In general terms: qHTS replaces the single test concentration by a dilution series.

Assay [2] in a line: qHTS assay to identify small molecule antagonists of the retinoic acid receptor (RAR) signaling pathway (AID 1159552; further: nearly all actives have a fitted effect of over 50% in size; further: potency means the concentration at half of the fitted maximal effect). In short, it runs like this:
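Using a RARE-driven luciferase construct in C3RL4 cells, retinol at 1 uM final provided the agonist stimulus while compounds were co-applied. After 6 hours at 37 C, luminescence was recorded to flag inhibitors of retinol signaling.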

A short description of assay [3]: qHTS assay to identify small molecule agonists of the retinoic acid receptor (RAR) signaling pathway (AID 1159553). Further: on the % scale 0 is the no-effect control and ±100 the full control effect. In short, it runs like this: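 RARE-luc C3RL4 cells; overnight attachment 37 C/5% CO2; compound (DMSO) 6 hr; luciferase reagent, 30 min RT; luminescence read-out.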
Assay [4] concerns the target Luciferin 4-monooxygenase (Photinus pyralis) (UniProt P08659). As to the kind of experiment: qHTS assay to identify small molecule inhibitors of firefly luciferase (AID 1224835). Further: nearly all actives have a fitted effect of over 25% in size. Further: potency means the concentration at half of the fitted maximal effect. In short, it runs like this:
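Inhibition of purified Photinus luciferase is measured by luminescence. Substrate levels (D-luciferin, ATP) sit at their KM values. Each compound is tested in a concentration series.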

Assay [5] is described as follows: qHTS assay to identify small molecule agonists of the constitutive androstane receptor (CAR) signaling pathway - cell viability counter screen (AID 1224836). Further: nearly all actives have a fitted effect of over 45% in size. Further: potency means the concentration at half of the fitted maximal effect. In short, it runs like this: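 Multiplexed viability check: HepG2-CYP2B6-hCAR cells, 15-point compound dosing, 0.75 uM PK11195 final, 23 h at 37 C, CellTiter-Fluor fluorescence.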
Assay [6] in a line: qHTS assay to identify small molecule antagonists of the constitutive androstane receptor (CAR) signaling pathway - cell viability counter screen (AID 1224837). Further: nearly all actives have a fitted effect of over 45% in size. Further: potency means the concentration at half of the fitted maximal effect. In short, it runs like this: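 Read-out: CellTiter-Fluor fluorescence after 23 hr at 37 C/5% CO2. Cells: HepG2 double-stable for hCAR and CYP2B6-2.2kb. Compounds tested at 15 concentrations in the presence of CITCO, final concentration 50 nM.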

Assay [7] in a line: qHTS assay to identify small molecule antagonists of the estrogen related receptor signaling pathway with the pleiotropic PPARgamma coactivator (PGC) from Tox21 10K library - cell viability counter screen (AID 1224840; active means well fitted cell-killing curve with a large enough effect in the repeat runs, not every such curve was filed as active; further: nearly all actives have a fitted effect of over 40% in size; further: potency means the concentration at half of the fitted maximal effect). In short, it runs like this: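 Fluorescence read-out of CellTiter-Fluor viability reagent, added after cells had been exposed to compound in DMSO for 17.5 h at 37 C; 30 min development at 37 C/5% CO2. Cells: PGC/ERR line, 2,000/well.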

Assay [8] concerns the target Thyrotropin receptor (Homo sapiens) (UniProt P16473). In words: qHTS assay to identify small molecule agonists of the thyroid stimulating hormone receptor (TSHR) signaling pathway (AID 1224843; calls by dose curve; further: on the % scale 0 is the no-effect control and ±100 the full control effect; nearly all actives have a fitted effect of over 45% in size). In short, it runs like this:
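A cell-based cAMP HTRF format was run in TSHR-transfected HEK293 cells, 800 per well. Treatment: 30 min, room temperature. Detection: 1 h with labelled cAMP and anti-cAMP cryptate. Concentration-response over 15 points, three replicates.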

A short description of assay [9]: qHTS assay to identify small molecule agonists of the hypoxia (HIF-1) signaling pathway - cell viability counter screen (AID 1224844; calls by dose curve; further: nearly all actives have a fitted effect of over 50% in size; further: potency means the concentration at half of the fitted maximal effect). In short, it runs like this: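 CellTiter-Glo luminescence read-out, 30 min RT, taken in the same wells as the beta-lactamase HRE reporter assay; HRE-bla ME-180 cells, 0.5% dialyzed FBS, 17 hr compound treatment at 37C, 5% CO2.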
Assay [10] can be described thus: qHTS assay to identify small molecule antagonists of the estrogen related receptor (ERR) signaling pathway from Tox21 library - cell viability counter screen (AID 1224834). Further: potency means the concentration at half of the fitted maximal effect; nearly all actives have a fitted effect of over 30% in size. In short, it runs like this: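 Multiplexed viability counter screen in ERR cells: 17.5 h compound exposure at 37 C, CellTiter-Fluor added, 30 min at 37 C/5% CO2, fluorescence read.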
For assay [11], the target named is Nuclear receptor subfamily 1 group I member 3 (Homo sapiens) (UniProt Q14994). As to the kind of experiment: qHTS assay to identify small molecule antagonists of the constitutive androstane receptor (CAR) signaling pathway (AID 1224838).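 Further: HepG2 cells stably expressing hCAR with CYP2B6 luciferase reporter stimulated by CITCO; potency means the concentration at half of the fitted maximal effect; nearly all actives have a fitted effect of over 40% in size.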 In short, it runs like this: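 Read-out: ONE-Glo luciferase luminescence after 30 min at room temperature. HepG2-CYP2B6-hCAR double-stable cells, compounds in 15-point titration plus 50 nM CITCO final, 24 h at 37 C/5% CO2.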
Sequence of Nuclear receptor subfamily 1 group I member 3 (Homo sapiens) (Q14994 whole entry, looked up): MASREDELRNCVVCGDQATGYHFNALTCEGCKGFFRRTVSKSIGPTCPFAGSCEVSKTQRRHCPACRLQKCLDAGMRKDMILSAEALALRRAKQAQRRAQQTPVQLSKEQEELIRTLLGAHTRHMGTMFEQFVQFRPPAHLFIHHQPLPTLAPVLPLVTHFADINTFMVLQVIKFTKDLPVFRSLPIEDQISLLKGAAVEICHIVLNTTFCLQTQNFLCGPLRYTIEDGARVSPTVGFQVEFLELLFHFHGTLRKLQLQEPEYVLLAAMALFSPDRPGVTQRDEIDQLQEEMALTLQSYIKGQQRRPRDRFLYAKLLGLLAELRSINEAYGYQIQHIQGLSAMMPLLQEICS

The target is the same in assay [12]. In words: qHTS assay to identify small molecule agonists of the constitutive androstane receptor (CAR) signaling pathway (AID 1224839).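 Further: HepG2 cells stably carrying human CAR and a CYP2B6 luciferase reporter; series mostly up to about 92 µM; on the % scale 0 is the no-effect control and ±100 the full control effect; nearly all actives have a fitted effect of over 15% in size.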 In short, it runs like this: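 Using human hepatoma HepG2 cells engineered with hCAR and a CYP2B6-2.2kb reporter, 15-concentration compound series were incubated 24 h alongside PK11195 at 0.75 uM final, with luminescence quantified afterwards.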

The nature of assay [13]: qHTS assay to identify small molecule antagonists of the estrogen related receptor (ERR) signaling pathway (AID 1224819; further: potency means the concentration at half of the fitted maximal effect; nearly all actives have a fitted effect of over 50% in size). In short, it runs like this:
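Luminescence readout (One-Glo, 30 min, RT) of ERR cell line after 18 h compound exposure at 37 C; cells seeded 2,000/well, pre-incubated 6 h, compounds pinned from DMSO stocks.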

The nature of assay [14]: qHTS assay to identify small molecule agonists of the estrogen related receptor (ERR) signaling pathway (AID 1224820). Further: on the % scale 0 is the no-effect control and ±100 the full control effect. In short, it runs like this: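 Luminescence readout (One-Glo, 30 min RT) from NTP-supplied ERR cell line exposed to compounds for 18 h at 37 C. Cells seeded 2,000 per well and pre-incubated 6 h before pin-tool compound transfer.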
Assay [15] can be described thus: qHTS assay to identify small molecule agonists of the estrogen related receptor signaling pathway with the pleiotropic PPARgamma coactivator (PGC) (AID 1224823). Further: on the % scale 0 is the no-effect control and ±100 the full control effect. In short, it runs like this: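 Luminescence readout (One-Glo, 30 min RT) from PGC/ERR cell line treated 18 h at 37 C with pin-tool-delivered DMSO compound solutions; cells plated 6 h before dosing. Quantitative HTS format.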

The nature of assay [16]: qHTS assay to identify small molecule agonists of the estrogen related receptor signaling pathway with the pleiotropic PPARgamma coactivator (PGC) from Tox21 10K library (AID 1224842). Further: on the % scale 0 is the no-effect control and ±100 the full control effect; nearly all actives have a fitted effect of over 15% in size. In short, it runs like this: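 Luminescence from One-Glo (30 min, room temperature) measured after PGC/ERR cells had 18 h at 37 C with pinned compound (23 nL in DMSO). Cells had been seeded at 2,000 per well and pre-incubated 6 h.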

Assay [17] in a line: qHTS assay to identify small molecule antagonists of the estrogen related receptor (ERR) signaling pathway - cell viability counter screen (AID 1224818). Further: potency means the concentration at half of the fitted maximal effect. In short, it runs like this: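 Fluorescence from CellTiter-Fluor, read 30 min after reagent addition at 37 C, measured viability of ERR cells exposed to compounds for 17.5 h. Cells had settled 6 h before dosing.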
Assay [18] has as its system estrogen-related receptor alpha (ERRalpha) with PGC-1alpha coactivator, human. In words: qHTS assay to identify small molecule antagonists of the estrogen related receptor signaling pathway with the pleiotropic PPARgamma coactivator (PGC) (AID 1224821; calls by dose curve; further: potency means the concentration at half of the fitted maximal effect; nearly all actives have a fitted effect of over 50% in size). In short, it runs like this: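 PGC/ERR reporter cells; 6 h pre-incubation 37 C/5% CO2; pin-tool compound in DMSO, 18 h 37 C; One-Glo added, 30 min RT; luminescence read. qHTS antagonist mode.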

Assay [19] is described as follows: qHTS assay to identify small molecule antagonists of the estrogen related receptor signaling pathway with the pleiotropic PPARgamma coactivator (PGC) cell viability counter screen (AID 1224822; further: potency means the concentration at half of the fitted maximal effect). In short, it runs like this:
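Fluorescence read-out of CellTiter-Fluor after 30 min at 37 C; PGC/ERR cells, 2,000 per well, had been exposed to DMSO-dissolved compounds for 17.5 h following a 6 h pre-incubation.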

The nature of assay [20]: qHTS assay to identify small molecule antagonists of the estrogen related receptor signaling pathway with the pleiotropic PPARgamma coactivator (PGC) from Tox21 10K library (AID 1224841; call rule not given here). In short, it runs like this:
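Luminescence read-out (One-Glo luciferase reagent, 30 min at room temperature) from PGC/ERR cells exposed to DMSO-dissolved test compounds for 18 h at 37 C; cells, 2,000 per well, had been preincubated 6 h before compound transfer.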

Results filed as inconclusive are left out. Unmarked numbers belong to inactive results. The source made the active and inactive calls. Unless noted, the call rests on the fitted dose curve; in most records, active means well fitted curve in the direction sought with a large enough effect in the repeat runs; inconclusive means weak or mixed curves; inactive means no such curve, though single readings can be large; an effect the other way counts as inactive or inconclusive.

Sequence of Luciferin 4-monooxygenase (Photinus pyralis) (P08659 whole entry, looked up): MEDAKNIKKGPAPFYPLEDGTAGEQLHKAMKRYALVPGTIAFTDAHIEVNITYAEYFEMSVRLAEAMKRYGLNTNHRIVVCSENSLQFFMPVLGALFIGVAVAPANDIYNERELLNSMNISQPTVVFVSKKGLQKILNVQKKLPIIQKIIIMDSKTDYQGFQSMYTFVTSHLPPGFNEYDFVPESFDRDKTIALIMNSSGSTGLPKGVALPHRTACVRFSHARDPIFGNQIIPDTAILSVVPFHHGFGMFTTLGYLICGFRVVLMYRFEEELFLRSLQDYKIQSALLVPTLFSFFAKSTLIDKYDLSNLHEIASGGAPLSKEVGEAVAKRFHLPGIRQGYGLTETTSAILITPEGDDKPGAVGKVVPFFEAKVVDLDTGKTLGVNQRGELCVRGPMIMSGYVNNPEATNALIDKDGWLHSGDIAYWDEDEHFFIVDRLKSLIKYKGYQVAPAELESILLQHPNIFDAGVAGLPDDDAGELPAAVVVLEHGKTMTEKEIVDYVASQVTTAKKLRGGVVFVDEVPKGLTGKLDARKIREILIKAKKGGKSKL
Sequence of Thyrotropin receptor (Homo sapiens) (P16473 whole entry, looked up): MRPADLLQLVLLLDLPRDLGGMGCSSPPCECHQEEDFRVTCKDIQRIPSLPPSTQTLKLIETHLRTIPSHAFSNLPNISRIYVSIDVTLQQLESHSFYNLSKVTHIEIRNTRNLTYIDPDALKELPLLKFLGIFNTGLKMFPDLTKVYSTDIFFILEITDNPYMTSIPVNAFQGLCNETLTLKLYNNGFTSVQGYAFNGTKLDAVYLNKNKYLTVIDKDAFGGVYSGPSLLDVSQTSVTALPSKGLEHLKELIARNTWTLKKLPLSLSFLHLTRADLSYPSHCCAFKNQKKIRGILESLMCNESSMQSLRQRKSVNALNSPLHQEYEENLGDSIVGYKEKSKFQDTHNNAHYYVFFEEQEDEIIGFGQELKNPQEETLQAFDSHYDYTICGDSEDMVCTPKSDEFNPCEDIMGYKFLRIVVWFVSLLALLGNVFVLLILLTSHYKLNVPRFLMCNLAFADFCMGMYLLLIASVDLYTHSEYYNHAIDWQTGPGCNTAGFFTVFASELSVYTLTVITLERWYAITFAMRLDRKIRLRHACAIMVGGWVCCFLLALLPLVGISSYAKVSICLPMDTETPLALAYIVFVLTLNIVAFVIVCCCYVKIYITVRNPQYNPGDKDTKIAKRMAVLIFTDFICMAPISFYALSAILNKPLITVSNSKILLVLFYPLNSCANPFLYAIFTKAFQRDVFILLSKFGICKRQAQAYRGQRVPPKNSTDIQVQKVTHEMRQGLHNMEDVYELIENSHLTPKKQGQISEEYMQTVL

On to `CC(C)(C)c1ccc(C(=O)O)cc1`, for which the Potency entry in assay [1], in [2], in [3], in assay [5], in [6] and in assay [7] was “inactive” each time. Also, the Potency entry in [8] and in assay [9] was “inactive” each time. In assay [4], the Potency is 35.6 µM (active).

In the case of `Cc1[nH]nc2c1N=C(c1ccccc1Cl)c1cc([N+](=O)[O-])ccc1N2`, the Potency in assay [1] was 43.3 µM (active); in assay [2], 30.6 µM (active); in [10], 24.3 µM (active); in assay [4] it was 63.3 µM (active); in assay [5] it was 27.3 µM (active); in [6] it was 21.7 µM (active). Further, the Potency is 7.7 µM (active) in assay [11] and 34.4 µM (active) in assay [7]. Also, the Potency result in assay [12] and in [8] was “inactive” each time.

For the molecule `Fc1ccc(C(c2ccc(F)cc2)N2CCN(C/C=C/c3ccccc3)CC2)cc1`, the Potency result in assay [1], in assay [2], in assay [4], in assay [5], in [6] and in assay [12] was “inactive” each time. The Potency result in assay [16] and in [8] was “inactive” each time. Besides, the figures for the Potency in [13] and in assay [10] were 19.6 µM (active) and 26.6 µM (active), respectively. Further, the molecule was called inactive in assay [14] and in assay [15].

Regarding `O=C1C=CC(=O)N1c1ccc(Cc2ccc(N3C(=O)C=CC3=O)cc2)cc1`, the Potency in [1] was 61.1 µM (active); in [2] it was 13.7 µM (active); in [10], 30.6 µM (active); in [4], 15.9 µM (active); in assay [5], 54.5 µM (active); in assay [11], 27.3 µM (active). The Potency in assay [7] was 27.3 µM (active); in assay [9], 11 µM (active). Besides, in assay [12], the Potency entry was “inactive”.

Turning to `C[n+]1cc2c3c(ccc2c2ccc4cc5c(cc4c21)OCO5)OCO3`, the Potency is 3.66 µM (active) in [1]; 1.83 µM (active) in assay [2]; 2.87 µM (active) in assay [17]; 3.1 µM (active) in assay [13]; 2.28 µM (active) in assay [18]; 0.944 µM (active) in [19]. The Potency was 2.91 µM (active) in [10]; 6.74 µM (active) in assay [4]; 2.91 µM (active) in assay [5]; 2.59 µM (active) in assay [6]; 2.91 µM (active) in assay [11]; 3.26 µM (active) in assay [7]. In addition, the Potency in assay [20] was 7.3 µM (active); in assay [9], 2.61 µM (active). The call in assay [14] and in [15] was inactive. For the same molecule, the activation in assay [12] is -21.2% [at 19 µM]; in [16], -34.9% [at 19 µM]; in assay [8], -8.77% [at 19 µM].

Consider `CCN(CC)CCNC(=O)c1c(C)[nH]c(/C=C2\C(=O)Nc3ccc(F)cc32)c1C`, for which the Potency in assay [1] was 33.5 µM (active); in assay [2] it was 26.6 µM (active); in [19], 8.74 µM (active); in assay [5], 10.6 µM (active); in assay [6], 10.6 µM (active); in [11], 10.6 µM (active). Moreover, the Potency in assay [7] is 29.8 µM (active); in assay [9], 9.52 µM (active). The Potency result in assay [12] was “inactive”.

Consider `CC(C)(C)CC(C)(C)c1ccc(O)c(Cc2ccc(Cl)cc2Cl)c1`, for which the Potency is 26.6 µM (active) in assay [1]; 13.3 µM (active) in [2]; 23.7 µM (active) in [10]; 29.8 µM (active) in assay [7]; 9.52 µM (active) in assay [9]. Also, the Potency entry in assay [4], in assay [12] and in [8] was “inactive” throughout.

As for `c1ccc(CSCc2ccccc2)cc1`, the Potency result in assay [1], in [2], in [5], in assay [6], in assay [7] and in assay [9] was “inactive” in each case.
